Data taken from PubChem BioAssay (NCI).
Compounds without any hit were thinned out: in the full panel of roughly 83,000, 20% have a hit.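 Growth was measured after 48 h exposure to one concentration of compound in 96-well plates. Values under 10 count as active.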 Unmarked numbers belong to inactive results. The source made the active and inactive calls.

The compounds below were run on CCRF-CEM leukemia (assay: NCI-60 one-dose screen, 48 h (100 = growth as untreated, 0 = no growth, -100 = all killed)). Details: 10 µM.

Going from `COc1ccc(C(O)c2ccccc2)cc1` (stereo not given) to `COc1ccc(-c2cc3c(nn2)-c2ccccc2C3=O)cc1`, the growth falls from 106% to 28.6%.

First: CC1CC(O)C2C3(C)CCCC2(COC3=O)C12CCC1(CCOC1=O)O2 (stereo not given)
Second: COc1cccc(/C=N/NC(=S)NC2CC3CCC2C3)c1O (stereo not given)
The growth of the first is higher: 104% for the first, 29.1% for the second.

Going from `c1ccc2c(c1)Sc1ccccc1S2` to `O=S(=O)(Cc1ccccc1)c1ccccc1`, the growth rises from 97.3% to 105%.

Compared with `Cc1ncc(C#N)c(N)n1`, `Cc1cccc(CO)c1` is lower in growth: 126% for the first, 110% for the second.

`NCCCN` and `O=C(O)CCCC(=O)O` are the same in growth: 101% for the first, 101% for the second.

`CCCC(C)OCC(=O)O` (stereo not given) and `O=C(O)COCC(=O)O` are the same in growth: 101% for the first, 101% for the second.

Going from `C#CC(C(C)C)N(CCO)CCCC` (stereo not given) to `CCOC(=O)C(O)C(O)C(=O)OCC` (stereo not given), the growth rises from 95.6% to 107%.

First: O=C(O)/C=C/c1ccc2c(c1)CCC2
Second: O=C(O)c1cccc([N+](=O)[O-])c1
The growth of the first is lower: 83.5% for the first, 112% for the second.

Compared with `CC1(C(=O)O)NC(C(=O)O)Cc2c1[nH]c1ccccc21` (stereo not given), `O=C(/C=C/C(=O)c1ccccc1)c1ccccc1` is lower in growth: 82.8% for the first, 37.9% for the second.

Going from `O=[N+]([O-])c1ccc(/C=C/C=C/c2ccccc2)c(Cl)c1` to `O=C1C=C(Nc2ccc([N+](=O)[O-])cc2)c2ccccc2C1=O`, the growth falls from 90.7% to 38.9%.

Compared with `CC(=O)OCCO`, `O=P(O)(O)OCC(O)CO` (stereo not given) is lower in growth: 111% for the first, 100% for the second.

Compared with `O=C(/C(=N/O)c1ccccc1)c1ccccc1`, `CC(=O)Cc1ccc(-c2ccccc2)cc1` is higher in growth: 97.9% for the first, 102% for the second.

First: CC(C)=NNC(N)=S
Second: C=C[Si](OC(C)=O)(OC(C)=O)OC(C)=O
The growth of the first is lower: 44.2% for the first, 88% for the second.

Going from `CCn1c(=O)n(C)c2c(=O)n(C)c(=O)n(C)c21` to `CCN1C(=O)/C(=C/C=C/N(C)c2ccccc2)SC1=S`, the growth falls from 98.2% to 92%.

Compared with `O/N=C/c1ccc(O)cc1O`, `Cc1ccc(C(O)C2CC2)cc1` (stereo not given) is higher in growth: 86.5% for the first, 91.7% for the second.

With `COc1cc(C2c3cc4c(cc3C3OC(=O)C2C3CO)OCO4)cc(OC)c1OC` (stereo not given) the growth was -7.15% (active).
`CCN(CC)CCCC(C)Nc1ccnc(/C=C/c2ccc(Cl)cc2)c1` (stereo not given) was tested, and the growth was 6.37% (active).
With `CC(=O)OCC1OC(OC2=C(CC=C(C)C)C(=O)c3ccccc3C2=O)C(OC(C)=O)C(OC(C)=O)C1OC(C)=O` (stereo not given) the growth was -25.8% (active).
`c1cc[n+](C2c3ccccc3C([n+]3ccccc3)c3ccccc32)cc1` (stereo not given) was tested, and the growth was -42.3% (active).

Each compound was assayed on MOLT-4 leukemia in the same assay as above. Details: 10 µM.

Compared with `COc1ccc(C(O)c2ccccc2)cc1` (stereo not given), `COc1ccc(-c2cc3c(nn2)-c2ccccc2C3=O)cc1` is lower in growth: 94.1% for the first, 57.1% for the second.

Going from `CC1CC(O)C2C3(C)CCCC2(COC3=O)C12CCC1(CCOC1=O)O2` (stereo not given) to `COc1cccc(/C=N/NC(=S)NC2CC3CCC2C3)c1O` (stereo not given), the growth falls from 114% to 44.8%.

Going from `c1ccc2c(c1)Sc1ccccc1S2` to `O=S(=O)(Cc1ccccc1)c1ccccc1`, the growth falls from 111% to 108%.

Compared with `Cc1ncc(C#N)c(N)n1`, `Cc1cccc(CO)c1` is higher in growth: 102% for the first, 106% for the second.

Going from `NCCCN` to `O=C(O)CCCC(=O)O`, the growth falls from 112% to 103%.

First: CCCC(C)OCC(=O)O (stereo not given)
Second: O=C(O)COCC(=O)O
The growth of the first is lower: 95% for the first, 99.1% for the second.

Compared with `C#CC(C(C)C)N(CCO)CCCC` (stereo not given), `CCN(CC)CCCC(C)Nc1ccnc(/C=C/c2ccc(Cl)cc2)c1` (stereo not given) is lower in growth: 107% for the first, 13.3% for the second.

Going from `O=C(O)/C=C/c1ccc2c(c1)CCC2` to `O=C(O)c1cccc([N+](=O)[O-])c1`, the growth rises from 97.1% to 101%.

First: CC1(C(=O)O)NC(C(=O)O)Cc2c1[nH]c1ccccc21 (stereo not given)
Second: O=C(/C=C/C(=O)c1ccccc1)c1ccccc1
The growth of the first is higher: 88.8% for the first, 79.2% for the second.

First: O=[N+]([O-])c1ccc(/C=C/C=C/c2ccccc2)c(Cl)c1
Second: O=C1C=C(Nc2ccc([N+](=O)[O-])cc2)c2ccccc2C1=O
The growth of the first is higher: 86.4% for the first, 28.5% for the second.

Compared with `CC(=O)OCCO`, `CCOC(=O)C(O)C(O)C(=O)OCC` (stereo not given) is higher in growth: 102% for the first, 104% for the second.

Compared with `O=C(/C(=N/O)c1ccccc1)c1ccccc1`, `c1ccc(/C(=N\N=C(/c2ccccc2)c2cccs2)c2cccs2)cc1` is lower in growth: 123% for the first, 91.9% for the second.

Compared with `CC(C)=NNC(N)=S`, `C=C[Si](OC(C)=O)(OC(C)=O)OC(C)=O` is higher in growth: 60.4% for the first, 98.3% for the second.

Compared with `CCn1c(=O)n(C)c2c(=O)n(C)c(=O)n(C)c21`, `CCN1C(=O)/C(=C/C=C/N(C)c2ccccc2)SC1=S` is lower in growth: 101% for the first, 89% for the second.

Compared with `O/N=C/c1ccc(O)cc1O`, `Cc1ccc(C(O)C2CC2)cc1` (stereo not given) is lower in growth: 102% for the first, 100% for the second.

Compared with `Clc1ccc(-c2nnc(-c3cccc4ccccc34)o2)cc1`, `CC(=O)Cc1ccc(-c2ccccc2)cc1` is higher in growth: 104% for the first, 117% for the second.

Going from `O=P(O)(O)OCC(O)CO` (stereo not given) to `c1cc[n+](C2c3ccccc3C([n+]3ccccc3)c3ccccc32)cc1` (stereo not given), the growth falls from 103% to 86.5%.

`COc1cc(C2c3cc4c(cc3C3OC(=O)C2C3CO)OCO4)cc(OC)c1OC` (stereo not given) was tested, and the growth was -9.4% (active).
In the case of `CC(=O)OCC1OC(OC2=C(CC=C(C)C)C(=O)c3ccccc3C2=O)C(OC(C)=O)C(OC(C)=O)C1OC(C)=O` (stereo not given), the growth is reported as -26.7% (active).
